Screens as filed in PubChem.
Tat transport: E. coli Tat transport inhibition; E. coli MC4100 TorA-mCherry Tat export, fluorescence; inhibition, % at 10 µM; actives 0.036% (n = 340,000);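 active = mean replicate inhibition at least 50% and at least half of replicates individually reaching 50%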;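 note: exported cargo escapes ClpAP degradation while cytoplasmic cargo is degraded and loses fluorescence; 0% = median of neutral control wells and 100% = median of NaSCN control wells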
E coli growth-1: counter-screen for AddAB inhibitors: E. coli growth inhibition | actives 0.27% (n = 330,000) | inhibition, % at 11.9 µM | E. coli V3065 growth, OD600 absorbance, 18 h;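 active = inhibition above the campaign's mean inhibition across all tested compounds plus 3 SD, cut at about 9.9% in these data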;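 note: uninfected addAB+ strain grown without phage in ampicillin broth; 0% = DMSO wells and 100% = ciprofloxacin 0.95 µg/ml wells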
AddAB inh: less growth of phage-infected E. coli with AddAB; E. coli expressing H. pylori AddAB, absorbance growth; inhibition, % at 11.9 µM; actives 0.29% (n = 330,000); in the data active = inhibition above about 12%;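 note: 0% = vehicle wells of infected cells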
E coli growth-2: E. coli growth inhibition | Escherichia coli growth, OD600, 23 h; stronger effect = lower value | OD600 absorbance (test concentration not listed) | actives 0.21% (n = 330,000);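 active = OD600 absorbance below the run mean of sample wells minus 3.6 SD, in any replicate, cut at about 0.56 in these data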
phage Ecoli inh: E. coli growth loss with phage present; actives 0.26% (n = 360,000); inhibition, % at 11.9 µM; AID 651602; growth absorbance; in the data active = inhibition above about 11%
AddAB confirm: confirmation screen: growth loss of phage-infected E. coli expressing H. pylori AddAB; shares compounds with AddAB inh; E. coli V3065 expressing H. pylori AddAB, T4 phage, OD; T4 phage with gene 2 nonsense mutations; inhibition, % at 11.9 µM; actives 64% (n = 880); AID 488942;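 active = mean inhibition above a set limit taken from the earlier primary screen, cut at about 13% in these data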;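 note: higher means less bacterial growth since AddAB block lets phage replicate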
RecBCD counter: AddAB counter-screen: growth loss of RecBCD+ E. coli infected with mutant T4 phage | shares compounds with AddAB inh | E. coli V66 + mutant T4 phage, OD growth | inhibition, % at 11.9 µM | actives 73% (n = 880);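 active = mean inhibition above the mean of solvent-only control wells plus 3 SD, cut at about 4% in these data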;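 note: optical density read after an 18 h incubation at 37 °C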
bact viab count: counter-screen: bacterial growth inhibition; shares compounds with AddAB inh; bacterial viability, absorbance (AddAB counterscreen); inhibition, % at 11.9 µM; actives 35% (n = 880); AID 488956; in the data active = inhibition above about 25%
RecBCD conf: growth loss of phage-infected V66 E. coli, RecBCD confirmation screen; actives 45% (n = 890); shares compounds with phage Ecoli inh; inhibition, % at 11.9 µM; E. coli V66 + T4 2- phage, growth OD;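 active = mean inhibition over triplicates exceeding the hit threshold derived in the original primary screen, cut at about 11% in these data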
Ecoli viability: inhibits E. coli viability, flagging RecBCD hits as nonselective. shares compounds with phage Ecoli inh. absorbance (OD) growth. inhibition, % at 11.9 µM. actives 29% (n = 890). AID 651983; in the data active = inhibition above about 20%;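 note: E. coli strain V66 grown with compound alone and no phage infection; 0% = bacteria with DMSO vehicle only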
AddAB counter: growth loss of phage-infected AddAB E. coli, RecBCD counter-screen; shares compounds with phage Ecoli inh; E. coli expressing H. pylori AddAB + T4 phage, OD growth; gene 2 mutant T4, recBCD-deleted host; inhibition, % at 11.9 µM; actives 45% (n = 890);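 active = mean inhibition above the solvent-only control wells' mean plus 3 SD, cut at about 22% in these data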;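 note: higher means less bacterial growth from phage killing when AddAB is blocked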
* hit, by the source's call; · = no result shown. Rows were chosen to be rich in hits. Some 0.5% of all compounds tested hit in one or more screens of this group.

SMILES	Tat transport	E coli growth-1	AddAB inh	E coli growth-2	phage Ecoli inh	AddAB confirm	RecBCD counter	bact viab count	RecBCD conf	Ecoli viability	AddAB counter
CCCCCC(CC(=O)NO)C(=O)NC(C(=O)N1CCCC1CO)C(C)C (centres undefined)	31	22*	22*	0.47	25*	19*	24*	15	18*	19	21
C=CCC(CC(=O)N(CCO)Cc1ccccc1)C(=O)NC(C)COC(=O)C(CC=C)CC(=O)OC(C)(C)C (centres undefined)	·	·	·	0.66	·	·	·	·	·	·	·
O=C(NNC(=S)NC(=O)c1ccco1)c1ccc(NC(=O)c2ccccc2)cc1	-8	3	1	0.57	0	·	·	·	·	·	·
O=C1c2ccccc2NC(c2ccc(-c3ccc(Br)cc3)o2)N1O (centres undefined)	-26	24*	24*	0.62	23*	19*	18*	17	14*	14	15
Nc1nc(SCc2ccccc2)c2[nH]cnc2n1	-2	2	0	0.67	2	·	·	·	·	·	·
CCn1cc(C(=O)N[C@H](C(=O)O)C(C)C)c(=O)c2cc3c(cc21)OCO3	1	55*	59*	0.069*	12*	101*	10*	78*	5	4	52*
CC1CN(C(C)CO)C(=O)c2cccc(NS(=O)(=O)c3cccs3)c2OC1CN(C)C(=O)Nc1ccc(C(F)(F)F)cc1 (centres undefined)	·	·	·	0.69	·	·	·	·	·	·	·
CCCCC(=O)NC(c1ccco1)c1cc(Cl)c2cccnc2c1O (centres undefined)	2	24*	16*	0.71	21*	18*	18*	15	10	12	15
OCc1ccc(O)c2ncccc12	-6	4	-1	0.78	5	·	·	·	·	·	·
CCc1cn(C2CC(O)C(CO)O2)c(=O)[nH]c1=O (centres undefined)	4	13*	20*	0.62	12*	35*	13*	11	14*	10	31*
NC(=O)N/N=C/c1ccc([N+](=O)[O-])o1	-2	101*	101*	·	63*	98*	40*	98*	34*	57*	103*
CCOC(=O)c1c(-c2ccccc2)csc1NC(=O)CCN1C(=O)c2ccccc2C1=O	1	-1	5	0.72	3	·	·	·	·	·	·
Cc1ccc(C=NNC(=O)CSc2nnc(-c3ccccc3)n2-c2ccc(Cl)cc2)o1	·	·	·	0.69	·	·	·	·	·	·	·
CCN(CC)CCNC(=O)c1cn(CC)c2cc(N3CCN(C)CC3)c(F)cc2c1=O	35	98*	100*	0.056*	96*	99*	100*	98*	65*	102*	100*
CC(=O)N1c2ccccc2C(C)C1C (centres undefined)	·	·	·	0.66	·	·	·	·	·	·	·
CCn1cc(C(=O)NCCC(C)C)c(=O)c2cc(F)c(N3CCN(C)CC3)cc21	9	99*	100*	0.066*	40*	99*	59*	99*	19*	36*	93*
COc1cccc(/C=N/Nc2ccc([N+](=O)[O-])cc2)c1O	-15	-1	0	·	1	·	·	·	·	·	·
COc1ccc(NC(=O)Nc2cccc3ccccc23)c(OC)c1	-17	0	1	0.71	1	·	·	·	·	·	·
CCCCSC(=S)NC1CCS(=O)(=O)C1 (centres undefined)	-8	-3	-2	0.66	4	·	·	·	·	·	·
COC(=O)c1cc(C(=O)OCC(=O)N(C)C2CCS(=O)(=O)C2)cc([N+](=O)[O-])c1 (centres undefined)	0	12*	22*	0.7	1	-2	-1	-2	·	·	·
